# Data from the supplement of paper PMC10849652.
# Of roughly 7,900 targets only a part is listed; those with a hit were picked by preference. About 0.6% of all pairs of compound and target were hits. A number with no mark means an inactive call.
# Compound: CC1=C2C(=CC=C1)N=C(N(C2=O)C3=CC=CC=C3C)CN4C=NC5=C(N=CN=C54)N
# Assay: log2 fold change, soluble protein after heating vs DMSO (PISA); higher = thermal stabilisation; K562 cells, 10 uM, 30 min; active = over 0.2 and 3.5 SD of the protein, either way, in both replicates (recomputed)
# Outline: (§1)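 K562 cells (2×10^6 cells/mL) were treated with 10 μM compound for 30 min, and aliquots were heated for 3 min over 48°C-58°C. Pooled aliquots were extracted in PBS with 0.5% NP-40 at 4°C, and the supernatant after 21,000xg for 90 min was measured by TMTpro 16plex LC-MS/MS with channel sums equalised. Reported thermal stability, relative to control samples and from duplicates, is a log2 fold change.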
# UniProt Q86YN1, sequence (Q86YN1 whole entry, looked up): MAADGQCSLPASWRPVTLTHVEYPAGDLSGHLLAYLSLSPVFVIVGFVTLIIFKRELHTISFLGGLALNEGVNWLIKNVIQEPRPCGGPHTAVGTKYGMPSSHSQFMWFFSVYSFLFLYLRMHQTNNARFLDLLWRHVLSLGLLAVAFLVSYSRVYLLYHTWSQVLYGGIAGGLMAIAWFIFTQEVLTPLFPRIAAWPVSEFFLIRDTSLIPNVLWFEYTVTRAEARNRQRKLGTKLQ
# UniProt Q9BQI3, sequence (Q9BQI3 whole entry, looked up): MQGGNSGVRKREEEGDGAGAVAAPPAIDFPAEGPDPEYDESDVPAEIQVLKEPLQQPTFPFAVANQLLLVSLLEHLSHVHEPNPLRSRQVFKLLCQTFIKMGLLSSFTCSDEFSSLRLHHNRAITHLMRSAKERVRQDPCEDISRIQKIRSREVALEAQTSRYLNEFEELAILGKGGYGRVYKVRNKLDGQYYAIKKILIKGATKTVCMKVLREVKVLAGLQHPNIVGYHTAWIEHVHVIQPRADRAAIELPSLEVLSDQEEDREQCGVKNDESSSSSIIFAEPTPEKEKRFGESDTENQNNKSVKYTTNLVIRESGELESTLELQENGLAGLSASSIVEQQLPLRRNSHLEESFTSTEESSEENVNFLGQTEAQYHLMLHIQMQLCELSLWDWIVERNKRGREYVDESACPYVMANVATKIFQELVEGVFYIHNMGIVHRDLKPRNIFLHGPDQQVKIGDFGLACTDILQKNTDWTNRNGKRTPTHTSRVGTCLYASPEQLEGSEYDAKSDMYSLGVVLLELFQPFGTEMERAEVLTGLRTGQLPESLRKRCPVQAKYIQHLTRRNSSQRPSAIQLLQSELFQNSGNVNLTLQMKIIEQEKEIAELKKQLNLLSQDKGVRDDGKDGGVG
# UniProt Q9BU89, sequence (Q9BU89 whole entry, looked up): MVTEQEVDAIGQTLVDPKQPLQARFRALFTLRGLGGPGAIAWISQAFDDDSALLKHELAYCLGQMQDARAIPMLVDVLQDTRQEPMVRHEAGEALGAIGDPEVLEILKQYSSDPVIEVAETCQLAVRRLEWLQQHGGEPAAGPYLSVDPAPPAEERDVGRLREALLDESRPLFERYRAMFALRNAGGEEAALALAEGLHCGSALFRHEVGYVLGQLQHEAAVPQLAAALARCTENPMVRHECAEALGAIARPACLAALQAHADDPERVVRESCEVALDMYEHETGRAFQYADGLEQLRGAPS
# UniProt P24534, sequence (P24534 whole entry, looked up): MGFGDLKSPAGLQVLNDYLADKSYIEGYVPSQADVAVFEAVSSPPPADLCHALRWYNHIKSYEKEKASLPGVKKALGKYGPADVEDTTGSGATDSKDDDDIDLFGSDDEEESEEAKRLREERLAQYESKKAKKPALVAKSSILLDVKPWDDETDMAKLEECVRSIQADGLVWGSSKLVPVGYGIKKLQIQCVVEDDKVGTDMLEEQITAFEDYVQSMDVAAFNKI
# UniProt Q9NVR5, sequence (Q9NVR5 whole entry, looked up): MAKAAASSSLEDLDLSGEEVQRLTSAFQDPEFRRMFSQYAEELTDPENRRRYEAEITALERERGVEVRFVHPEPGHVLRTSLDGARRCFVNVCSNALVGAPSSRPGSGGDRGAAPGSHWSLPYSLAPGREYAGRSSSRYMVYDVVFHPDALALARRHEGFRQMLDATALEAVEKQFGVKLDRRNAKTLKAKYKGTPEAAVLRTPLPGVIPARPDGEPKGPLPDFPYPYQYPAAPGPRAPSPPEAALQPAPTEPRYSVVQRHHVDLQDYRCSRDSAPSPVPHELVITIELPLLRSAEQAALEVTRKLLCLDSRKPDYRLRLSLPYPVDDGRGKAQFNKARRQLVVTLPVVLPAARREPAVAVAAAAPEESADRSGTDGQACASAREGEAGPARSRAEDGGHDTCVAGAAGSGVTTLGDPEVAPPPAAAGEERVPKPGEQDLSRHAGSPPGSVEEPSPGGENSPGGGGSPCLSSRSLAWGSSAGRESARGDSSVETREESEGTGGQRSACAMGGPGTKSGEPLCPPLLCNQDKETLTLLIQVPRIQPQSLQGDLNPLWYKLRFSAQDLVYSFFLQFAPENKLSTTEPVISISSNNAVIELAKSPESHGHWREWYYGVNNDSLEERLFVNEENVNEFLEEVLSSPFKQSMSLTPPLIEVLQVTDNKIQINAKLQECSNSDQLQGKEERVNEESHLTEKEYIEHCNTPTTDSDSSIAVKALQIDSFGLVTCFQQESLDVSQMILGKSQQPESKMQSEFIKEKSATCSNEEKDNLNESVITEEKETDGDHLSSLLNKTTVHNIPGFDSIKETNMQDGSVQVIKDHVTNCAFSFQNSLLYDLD
# UniProt Q6P3W2, sequence (Q6P3W2 whole entry, looked up): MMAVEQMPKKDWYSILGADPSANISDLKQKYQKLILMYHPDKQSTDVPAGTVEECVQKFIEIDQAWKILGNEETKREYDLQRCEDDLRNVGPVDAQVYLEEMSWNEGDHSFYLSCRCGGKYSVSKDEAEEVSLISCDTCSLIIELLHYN
# UniProt P25685, sequence (P25685 whole entry, looked up): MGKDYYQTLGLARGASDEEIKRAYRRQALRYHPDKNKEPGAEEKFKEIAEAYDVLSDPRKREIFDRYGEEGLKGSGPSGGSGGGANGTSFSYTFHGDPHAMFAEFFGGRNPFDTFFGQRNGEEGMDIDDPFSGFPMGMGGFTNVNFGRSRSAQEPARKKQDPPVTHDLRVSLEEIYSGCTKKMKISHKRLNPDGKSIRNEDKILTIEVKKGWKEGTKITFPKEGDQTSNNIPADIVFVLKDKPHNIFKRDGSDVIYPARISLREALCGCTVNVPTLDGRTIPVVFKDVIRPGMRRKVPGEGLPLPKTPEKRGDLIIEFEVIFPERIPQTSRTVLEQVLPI
# UniProt Q5QJE6, sequence (Q5QJE6 whole entry, looked up): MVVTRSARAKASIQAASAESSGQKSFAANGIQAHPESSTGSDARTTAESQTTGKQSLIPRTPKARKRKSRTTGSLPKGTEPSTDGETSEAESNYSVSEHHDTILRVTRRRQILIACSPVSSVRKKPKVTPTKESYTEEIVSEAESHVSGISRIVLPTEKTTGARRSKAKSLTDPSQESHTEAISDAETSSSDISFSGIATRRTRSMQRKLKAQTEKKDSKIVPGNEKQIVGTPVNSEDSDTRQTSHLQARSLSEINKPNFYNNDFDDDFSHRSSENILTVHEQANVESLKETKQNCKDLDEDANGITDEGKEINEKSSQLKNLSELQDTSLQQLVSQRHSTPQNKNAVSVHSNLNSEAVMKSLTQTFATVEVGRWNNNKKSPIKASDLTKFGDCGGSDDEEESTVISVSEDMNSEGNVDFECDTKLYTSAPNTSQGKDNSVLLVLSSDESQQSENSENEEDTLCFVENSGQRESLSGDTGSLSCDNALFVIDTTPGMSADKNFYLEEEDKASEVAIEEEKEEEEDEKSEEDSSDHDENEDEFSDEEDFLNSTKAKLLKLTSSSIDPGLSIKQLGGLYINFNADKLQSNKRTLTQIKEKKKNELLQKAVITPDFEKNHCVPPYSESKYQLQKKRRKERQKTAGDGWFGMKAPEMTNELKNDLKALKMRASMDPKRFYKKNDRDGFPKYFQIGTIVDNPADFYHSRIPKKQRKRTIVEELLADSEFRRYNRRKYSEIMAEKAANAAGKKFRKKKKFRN
# UniProt Q6IAN0, sequence (Q6IAN0 whole entry, looked up): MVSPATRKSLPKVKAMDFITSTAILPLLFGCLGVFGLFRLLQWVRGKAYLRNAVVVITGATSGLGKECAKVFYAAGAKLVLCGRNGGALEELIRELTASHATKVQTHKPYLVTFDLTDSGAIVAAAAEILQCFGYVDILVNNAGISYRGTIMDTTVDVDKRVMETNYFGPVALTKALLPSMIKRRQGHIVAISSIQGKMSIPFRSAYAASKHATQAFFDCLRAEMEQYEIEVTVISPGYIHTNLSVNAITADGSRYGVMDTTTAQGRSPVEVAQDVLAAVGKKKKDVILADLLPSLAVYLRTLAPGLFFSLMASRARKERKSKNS
# UniProt Q8N8J7, sequence (Q8N8J7 whole entry, looked up): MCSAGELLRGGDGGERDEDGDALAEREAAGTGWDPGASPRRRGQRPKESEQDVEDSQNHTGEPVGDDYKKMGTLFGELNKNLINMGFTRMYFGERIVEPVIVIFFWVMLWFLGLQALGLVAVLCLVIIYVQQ
# UniProt Q9HBU6, sequence (Q9HBU6 whole entry, looked up): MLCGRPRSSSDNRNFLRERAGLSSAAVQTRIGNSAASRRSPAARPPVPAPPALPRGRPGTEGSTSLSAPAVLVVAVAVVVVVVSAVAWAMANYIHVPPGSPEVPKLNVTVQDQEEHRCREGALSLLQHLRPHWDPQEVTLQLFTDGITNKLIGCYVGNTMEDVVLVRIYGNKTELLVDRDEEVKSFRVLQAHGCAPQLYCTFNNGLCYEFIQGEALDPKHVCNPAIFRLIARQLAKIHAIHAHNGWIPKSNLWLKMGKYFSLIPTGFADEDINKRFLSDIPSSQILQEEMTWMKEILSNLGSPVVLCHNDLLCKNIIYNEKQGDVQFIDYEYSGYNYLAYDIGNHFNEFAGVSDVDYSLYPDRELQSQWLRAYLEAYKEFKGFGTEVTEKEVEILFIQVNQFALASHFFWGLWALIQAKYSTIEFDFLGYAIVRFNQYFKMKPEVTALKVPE
# UniProt Q96LJ7, sequence (Q96LJ7 whole entry, looked up): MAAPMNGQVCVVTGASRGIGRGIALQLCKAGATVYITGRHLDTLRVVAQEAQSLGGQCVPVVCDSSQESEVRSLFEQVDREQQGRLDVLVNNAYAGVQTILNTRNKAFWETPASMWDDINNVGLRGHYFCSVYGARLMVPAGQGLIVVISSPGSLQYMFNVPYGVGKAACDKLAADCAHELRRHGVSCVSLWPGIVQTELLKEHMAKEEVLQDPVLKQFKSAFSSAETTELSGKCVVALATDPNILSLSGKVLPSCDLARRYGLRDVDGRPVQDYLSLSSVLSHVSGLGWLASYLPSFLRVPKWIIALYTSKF
# UniProt Q96DA6, sequence (Q96DA6 whole entry, looked up): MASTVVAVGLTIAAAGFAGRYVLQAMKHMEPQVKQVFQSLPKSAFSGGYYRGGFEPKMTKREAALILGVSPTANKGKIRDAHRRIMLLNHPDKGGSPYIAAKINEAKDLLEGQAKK
row,Target,log2 fold change
1,DHX16 (UniProt O60231),0.059
2,CUX1 isoform 3 (UniProt P39880),0.034
3,DOLPP1 (UniProt Q86YN1),-0.107
4,DUS3L (UniProt Q96G46),-0.057
5,EIF2AK1 (UniProt Q9BQI3),-0.051
6,ETNK1 (UniProt Q9HBU6),0.071
7,DNAJC24 (UniProt Q6P3W2),0.025
8,EEF1B2 (UniProt P24534),0.036
9,DNTTIP2 (UniProt Q5QJE6),-0.021
10,DNAAF2 (UniProt Q9NVR5),-0.013
11,DAG1 (UniProt Q14118),0.072
12,DOHH (UniProt Q9BU89),-0.062
13,DHRS7B (UniProt Q6IAN0),-0.001
14,DNAJB1 (UniProt P25685),0.066
15,FAM241A (UniProt Q8N8J7),0.041

# Compound: Cc1sc2c(c1C)C(c1ccc(Cl)cc1)=N[C@@H](CC(=O)OC(C)(C)C)c1nnc(C)n1-2
# Assay: as above
# Outline: as §1
row,Target,log2 fold change
1,DHRS3 (UniProt O75911),0.017
2,EFCAB14 (UniProt O75071),0.018
3,ECH1 (UniProt Q13011),-0.114
4,DTWD2 (UniProt Q8NBA8),0.043
5,DDX5 (UniProt P17844),-0.027
6,DTNBP1 (UniProt Q96EV8),0.001
7,"FADS1, A0A0A0MR51",-0.005
8,EHD2 (UniProt Q9NZN4),-0.019
9,ERLIN2 (UniProt O94905),0.006
10,FAM83D (UniProt Q9H4H8),0.045
11,DHRS1 (UniProt Q96LJ7),0.321
12,DNAJC19 (UniProt Q96DA6),0
13,FAM50A (UniProt Q14320),-0.025
14,CUEDC2 (UniProt Q9H467),0.01
15,FAF2 (UniProt Q96CS3),-0.012
16,F5 (UniProt P12259),0.077
17,EIF3J (UniProt O75822),-0.041
18,FAM3A (UniProt P98173),-0.051
19,DMXL1 (UniProt Q9Y485),-0.016
20,EIF4G1 isoform 8 (UniProt Q04637),0.135

row,Target,log2 fold change
1,EXOSC10 (UniProt Q01780),0.03
2,EMD (UniProt P50402),0.058
3,DCTN1 isoform 4 (UniProt Q14203),0.044
4,EIF4G3 isoform 3 (UniProt O43432),0.038
5,DHX16 (UniProt O60231),-0.003
6,CUX1 isoform 3 (UniProt P39880),-0.009
7,DOLPP1 (UniProt Q86YN1),0.062
8,DUS3L (UniProt Q96G46),-0.007
9,EIF2AK1 (UniProt Q9BQI3),0.025
10,ETNK1 (UniProt Q9HBU6),-0.092
11,DNAJC24 (UniProt Q6P3W2),-0.002
12,EEF1B2 (UniProt P24534),0.026
13,DNTTIP2 (UniProt Q5QJE6),0.087
14,DNAAF2 (UniProt Q9NVR5),-0.003
15,DAG1 (UniProt Q14118),0.016
16,DOHH (UniProt Q9BU89),0.031
17,DHRS7B (UniProt Q6IAN0),-0.018
18,DNAJB1 (UniProt P25685),-0.003
19,FAM241A (UniProt Q8N8J7),0

# Compound: c1ccc([C@@H]2C[C@H]2NC2CCNCC2)cc1
# Assay: as above
# Outline: as §1
row,Target,log2 fold change
1,DHRS3 (UniProt O75911),-0.024
2,EFCAB14 (UniProt O75071),0.321
3,ECH1 (UniProt Q13011),-0.046
4,DTWD2 (UniProt Q8NBA8),-0.036
5,DDX5 (UniProt P17844),0.038
6,DTNBP1 (UniProt Q96EV8),0.013
7,"FADS1, A0A0A0MR51",-0.038
8,EHD2 (UniProt Q9NZN4),-0.049
9,ERLIN2 (UniProt O94905),-0.044
10,FAM83D (UniProt Q9H4H8),0.06
11,DHRS1 (UniProt Q96LJ7),0.013
12,DNAJC19 (UniProt Q96DA6),-0.041
13,FAM50A (UniProt Q14320),0.007
14,CUEDC2 (UniProt Q9H467),-0.022
15,FAF2 (UniProt Q96CS3),-0.017
16,F5 (UniProt P12259),0.014
17,EIF3J (UniProt O75822),-0.035
18,FAM3A (UniProt P98173),-0.014
19,DMXL1 (UniProt Q9Y485),-0.05
20,EIF4G1 isoform 8 (UniProt Q04637),-0.002

row,Target,log2 fold change
1,EXOSC10 (UniProt Q01780),-0.041
2,EMD (UniProt P50402),0.031
3,DCTN1 isoform 4 (UniProt Q14203),-0.008
4,EIF4G3 isoform 3 (UniProt O43432),-0.06
5,DHX16 (UniProt O60231),0.017
6,CUX1 isoform 3 (UniProt P39880),0.016
7,DOLPP1 (UniProt Q86YN1),0.153
8,DUS3L (UniProt Q96G46),0.007
9,EIF2AK1 (UniProt Q9BQI3),0.018
10,ETNK1 (UniProt Q9HBU6),0.022
11,DNAJC24 (UniProt Q6P3W2),0.054
12,EEF1B2 (UniProt P24534),-0.034
13,DNTTIP2 (UniProt Q5QJE6),0.132
14,DNAAF2 (UniProt Q9NVR5),0.002
15,DAG1 (UniProt Q14118),0.049
16,DOHH (UniProt Q9BU89),-0.088
17,DHRS7B (UniProt Q6IAN0),-0.013
18,DNAJB1 (UniProt P25685),-0.026
19,FAM241A (UniProt Q8N8J7),0.008
